Measurements: paper PMC8384837, “Expanding the binding specificity for RNA recognition by a PUF domain”

Legend:
Test in all cases: yeast three-hybrid, YBZ-1, SC-Leu-His + 0.5 mM 3-AT, 4 days
Details in all cases: tags: N-Gal4 AD-HA kept; label: inside an RPR1-promoter hybrid RNA with tandem MS2 sites; ssRNA
PUM1 PUF domain R7-KRG = PUM1 PUF domain R7-KRG (Homo sapiens, UniProt Q14671 828-1176, S1079K;N1080R;E1083G)
Summary of the method: (§1)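 Sequencing with Illumina followed PCR amplification of the repeat regions from transformants grown four days on SC-Leu (input) or SC-Leu-His + 0.5 mM 3-AT (selection). The transformants were strain YBZ-1 with a LexA–MS2 coat fusion and a HIS3 reporter, carrying Pumilio-1 PUF domain libraries and matching RNA elements. The interaction score is the log change in variant frequency from input to selection, computed in log2 with a pseudocount of 1 for absent variants.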

PUM1 PUF domain R3-TRF = PUM1 PUF domain R3-TRF (Homo sapiens, UniProt Q14671 828-1176, C935T;Q939F)
Summary of the method: as §1

PUM1 PUF domain R3-GPT = PUM1 PUF domain R3-GPT (Homo sapiens, UniProt Q14671 828-1176, C935G;R936P;Q939T)
Summary of the method: as §1

PUM1 PUF domain R3-IYL = PUM1 PUF domain R3-IYL (Homo sapiens, UniProt Q14671 828-1176, C935I;R936Y;Q939L)
Summary of the method: as §1

PUM1 PUF domain R4-SML = PUM1 PUF domain R4-SML (Homo sapiens, UniProt Q14671 828-1176, N971S;H972M;Q975L)
Summary of the method: as §1

PUM1 PUF domain R5-EFR = PUM1 PUF domain R5-EFR (Homo sapiens, UniProt Q14671 828-1176, C1007E;R1008F;Q1011R)
Summary of the method: as §1

PUM1 PUF domain R3-LWT = PUM1 PUF domain R3-LWT (Homo sapiens, UniProt Q14671 828-1176, C935L;R936W;Q939T)
Summary of the method: as §1

PUM1 PUF domain R3-EWE = PUM1 PUF domain R3-EWE (Homo sapiens, UniProt Q14671 828-1176, C935E;R936W;Q939E)
Summary of the method: as §1

PUM1 PUF domain R7-TVG = PUM1 PUF domain R7-TVG (Homo sapiens, UniProt Q14671 828-1176, S1079T;N1080V;E1083G)
Summary of the method: as §1

PUM1 PUF domain R1-SLR = PUM1 PUF domain R1-SLR (Homo sapiens, UniProt Q14671 828-1176, R864L;Q867R)
Summary of the method: as §1

GGCUAGAACUAGUGGAUCCCCCGGCGCCCGGCGGCUCGAGCCCGGGUAAGUCUAAAUAGUCUGCAUGCCGCCGGGCGCCAUGCCUGCAGGUCGACUCUAGAAAACAUG
binding signal (PUM1 PUF domain R7-KRG): 2.64 log2 enrichment (interaction score)

GGCUAGAACUAGUGGAUCCCCCGGCGCCCGGCGGCUCGAGCCCGGGUAAGUGUAAAUAGUCUGCAUGCCGCCGGGCGCCAUGCCUGCAGGUCGACUCUAGAAAACAUG
binding signal (PUM1 PUF domain R3-TRF): 4.8 log2 enrichment (interaction score)
binding signal (PUM1 PUF domain R3-GPT): 2.91 log2 enrichment (interaction score)
binding signal (PUM1 PUF domain R3-IYL): 4.44 log2 enrichment (interaction score)
binding signal (PUM1 PUF domain R4-SML): 3.12 log2 enrichment (interaction score)
binding signal (PUM1 PUF domain R5-EFR): 3.42 log2 enrichment (interaction score)
binding signal (PUM1 PUF domain R3-LWT): 3.77 log2 enrichment (interaction score)

GGCUAGAACUAGUGGAUCCCCCGGCGCCCGGCGGCUCGAGCCCGGGUAAGUGUCAAUAGUCUGCAUGCCGCCGGGCGCCAUGCCUGCAGGUCGACUCUAGAAAACAUG
binding signal (PUM1 PUF domain R5-EFR): 1.31 log2 enrichment (interaction score)

GGCUAGAACUAGUGGAUCCCCCGGCGCCCGGCGGCUCGAGCCCGGGUAAGUGUAAGUAGUCUGCAUGCCGCCGGGCGCCAUGCCUGCAGGUCGACUCUAGAAAACAUG
binding signal (PUM1 PUF domain R3-EWE): 4.74 log2 enrichment (interaction score)

GGCUAGAACUAGUGGAUCCCCCGGCGCCCGGCGGCUCGAGCCCGGGUAAGUGUAAUUAGUCUGCAUGCCGCCGGGCGCCAUGCCUGCAGGUCGACUCUAGAAAACAUG
binding signal (PUM1 PUF domain R3-TRF): 0.63 log2 enrichment (interaction score)
binding signal (PUM1 PUF domain R3-GPT): 2.69 log2 enrichment (interaction score)
binding signal (PUM1 PUF domain R3-LWT): 4.05 log2 enrichment (interaction score)
binding signal (PUM1 PUF domain R3-EWE): 4.69 log2 enrichment (interaction score)

GGCUAGAACUAGUGGAUCCCCCGGCGCCCGGCGGCUCGAGCCCGGGUAAGUUUAAAUAGUCUGCAUGCCGCCGGGCGCCAUGCCUGCAGGUCGACUCUAGAAAACAUG
binding signal (PUM1 PUF domain R7-KRG): 2.98 log2 enrichment (interaction score)
binding signal (PUM1 PUF domain R7-TVG): 4.37 log2 enrichment (interaction score)

GGCUAGAACUAGUGGAUCCCCCGGCGCCCGGCGGCUCGAGCCCGGGUAAGUGUAAAUCGUCUGCAUGCCGCCGGGCGCCAUGCCUGCAGGUCGACUCUAGAAAACAUG
binding signal (PUM1 PUF domain R1-SLR): 3.37 log2 enrichment (interaction score)

GGCUAGAACUAGUGGAUCCCCCGGCGCCCGGCGGCUCGAGCCCGGGUAAGUGUAAAUUGUCUGCAUGCCGCCGGGCGCCAUGCCUGCAGGUCGACUCUAGAAAACAUG
binding signal (PUM1 PUF domain R1-SLR): 0.57 log2 enrichment (interaction score)
